Out of some 5,500 compounds screened, about 2,000 (36%) were called active. Roughly 18% stayed inconclusive and do not appear here. No stated cut-off is given here; in the data, active means normalized growth mostly below about 0.91 (no sharp cut-off); inconclusive means no clear call, values can overlap the other calls; inactive means mostly above about 0.92. This is one part of the list.
Experiment: chemical genetic growth profiling, strain panel (AID 1159580);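 further: tested at 20 µM; growth read once vehicle control cultures reached saturation at 30 °C; 1 = growth at the plate median or of vehicle wells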
Conditions: growth OD

Measured: normalized growth

C=CCCCCCCCCCCCC(O)CC(O)COC(C)=O (stereo not given) (tested in a mixture with another compound)
active: S. cerevisiae deletion strains, locus YBR009C, strain hhf1, stronger effect = lower value 0.798 | S. cerevisiae deletion strains, locus YBR021W, strain FUR4, stronger effect = lower value 0.78 | S. cerevisiae deletion strains, locus YBR023C, strain chs3, stronger effect = lower value 0.891 | S. cerevisiae deletion strains, locus YCL011C, strain gbp2, stronger effect = lower value 0.866 | S. cerevisiae deletion strains, locus YCL016C, strain dcc1, stronger effect = lower value 0.907 | S. cerevisiae deletion strains, locus YDL074C, strain BRE1, stronger effect = lower value 0.723 | S. cerevisiae deletion strains, locus YDL192W, strain arf1, stronger effect = lower value 0.875 | S. cerevisiae deletion strains, locus YDR101C, strain arx1, stronger effect = lower value 0.886 | S. cerevisiae deletion strains, locus YDR318W, strain mcm21, stronger effect = lower value 0.911 | S. cerevisiae deletion strains, locus YDR392W, strain spt3, stronger effect = lower value 0.329 | S. cerevisiae deletion strains, locus YDR502C, strain sam2, stronger effect = lower value 0.912 | S. cerevisiae deletion strains, locus YER155C, strain BEM2, stronger effect = lower value 0.646 | S. cerevisiae deletion strains, locus YGL086W, strain mad1, stronger effect = lower value 0.835 | S. cerevisiae deletion strains, locus YGL253W, strain hxk2, stronger effect = lower value 0.847 | S. cerevisiae deletion strains, locus YHR013C, strain ard1, stronger effect = lower value 1.16 [resistant] | S. cerevisiae deletion strains, locus YHR129C, strain ARP1, stronger effect = lower value 0.914 | S. cerevisiae deletion strains, locus YHR142W, strain chs7, stronger effect = lower value 0.714 | S. cerevisiae deletion strains, locus YIL125W, strain kgd1, stronger effect = lower value 0.908 | S. cerevisiae deletion strains, locus YJL095W, strain BCK1 (second series), stronger effect = lower value 0.905 | S. cerevisiae deletion strains, locus YJL129C, strain trk1, stronger effect = lower value 0.802 | S. cerevisiae deletion strains, locus YJL164C, strain tpk1, stronger effect = lower value 0.832 | S. cerevisiae deletion strains, locus YJL166W, strain qcr8, stronger effect = lower value 0.836 | S. cerevisiae deletion strains, locus YKL009W, strain mrt4, stronger effect = lower value 0.864 | S. cerevisiae deletion strains, locus YKR001C, strain vps1, stronger effect = lower value 0.817 | S. cerevisiae deletion strains, locus YLR027C, strain aat2, stronger effect = lower value 0.921 | S. cerevisiae deletion strains, locus YLR221C, strain rsa3, stronger effect = lower value 0.806 | S. cerevisiae deletion strains, locus YLR258W, strain gsy2, stronger effect = lower value 0.906 | S. cerevisiae deletion strains, locus YLR262C, strain YPT6 (second series), stronger effect = lower value 0.823 | S. cerevisiae deletion strains, locus YLR320W, strain mms22, stronger effect = lower value 0.823 | S. cerevisiae deletion strains, locus YLR371W, strain rom2, stronger effect = lower value 0.874 | S. cerevisiae deletion strains, locus YLR418C, strain cdc73, stronger effect = lower value 0.684 | S. cerevisiae deletion strains, locus YML032C, strain rad52, stronger effect = lower value 0.88 | S. cerevisiae deletion strains, locus YML120C, strain ndi1, stronger effect = lower value 0.899 | S. cerevisiae deletion strains, locus YMR205C, strain PFK2, stronger effect = lower value 0.826 | S. cerevisiae deletion strains, locus YNL071W, strain lat1, stronger effect = lower value 0.762 | S. cerevisiae deletion strains, locus YNL233W, strain BNI4, stronger effect = lower value 0.845 | S. cerevisiae deletion strains, locus YNL298W, strain CLA4, stronger effect = lower value 0.824 | S. cerevisiae deletion strains, locus YNL307C, strain MCK1, stronger effect = lower value 0.56 | S. cerevisiae deletion strains, locus YNR052C, strain pop2, stronger effect = lower value 0.898 | S. cerevisiae deletion strains, locus YOL147C, strain pex11, stronger effect = lower value 0.917 | S. cerevisiae deletion strains, locus YOR061W, strain CKA2, stronger effect = lower value 0.672 | S. cerevisiae deletion strains, locus YOR083W, strain WHI5, stronger effect = lower value 0.873 | S. cerevisiae deletion strains, locus YOR184W, strain ser1, stronger effect = lower value 0.446 | S. cerevisiae deletion strains, locus YOR270C, strain vph1, stronger effect = lower value 0.699 | S. cerevisiae deletion strains, locus YPL051W, strain arl3, stronger effect = lower value 0.88 | S. cerevisiae deletion strains, locus YPL078C, strain atp4, stronger effect = lower value 0.882 | S. cerevisiae deletion strains, locus YPR163C, strain tif3, stronger effect = lower value 0.898 | S. cerevisiae deletion strains, locus YPR167C, strain met16, stronger effect = lower value 0.905 | S. cerevisiae deletion strains, strain wtn01, stronger effect = lower value 0.866 | S. cerevisiae strains, strain wild type, stronger effect = lower value 0.796
inactive: S. cerevisiae deletion strains, locus YAL013W, strain DEP1, stronger effect = lower value 0.943 | S. cerevisiae deletion strains, locus YAL021C, strain ccr4, stronger effect = lower value 1.01 | S. cerevisiae deletion strains, locus YAL026C, strain drs2, stronger effect = lower value 0.937 | S. cerevisiae deletion strains, locus YAL030W, strain snc1, stronger effect = lower value 0.963 | S. cerevisiae deletion strains, locus YBL061C, strain skt5, stronger effect = lower value 0.95 | S. cerevisiae deletion strains, locus YBR171W, strain sec66, stronger effect = lower value 0.946 | S. cerevisiae deletion strains, locus YBR229C, strain ROT2, stronger effect = lower value 1 | S. cerevisiae deletion strains, locus YBR231C, strain swc5, stronger effect = lower value 0.971 | S. cerevisiae deletion strains, locus YBR279W, strain paf1, stronger effect = lower value 0.949 | S. cerevisiae deletion strains, locus YCL029C, strain bik1, stronger effect = lower value 0.951 | S. cerevisiae deletion strains, locus YCL061C, strain MRC1, stronger effect = lower value 0.936 | S. cerevisiae deletion strains, locus YCL069W, strain vba3, stronger effect = lower value 0.963 | S. cerevisiae deletion strains, locus YCR088W, strain abp1, stronger effect = lower value 0.978 | S. cerevisiae deletion strains, locus YDL005C, strain med2, stronger effect = lower value 0.955 | S. cerevisiae deletion strains, locus YDL035C, strain GPR1, stronger effect = lower value 0.907 | S. cerevisiae deletion strains, locus YDL040C, strain nat1, stronger effect = lower value 0.967 | S. cerevisiae deletion strains, locus YDL101C, strain DUN1, stronger effect = lower value 0.983 | S. cerevisiae deletion strains, locus YDL134C, strain PPH21, stronger effect = lower value 0.892 | S. cerevisiae deletion strains, locus YDL185W, strain tfp1, stronger effect = lower value 1.01 | S. cerevisiae deletion strains, locus YDR001C, strain nth1, stronger effect = lower value 0.967 | S. cerevisiae deletion strains, locus YDR069C, strain doa4, stronger effect = lower value 1.02 | S. cerevisiae deletion strains, locus YDR137W, strain rgp1, stronger effect = lower value 0.882 | S. cerevisiae deletion strains, locus YDR150W, strain NUM1, stronger effect = lower value 1.02 | S. cerevisiae deletion strains, locus YDR159W, strain sac3, stronger effect = lower value 0.947 | S. cerevisiae deletion strains, locus YDR162C, strain NBP2, stronger effect = lower value 0.999 | S. cerevisiae deletion strains, locus YDR195W, strain ref2 0.875 | S. cerevisiae deletion strains, locus YDR297W, strain sur2, stronger effect = lower value 0.962 | S. cerevisiae deletion strains, locus YDR334W, strain swr1, stronger effect = lower value 0.993 | S. cerevisiae deletion strains, locus YDR335W, strain msn5, stronger effect = lower value 0.969 | S. cerevisiae deletion strains, locus YDR388W, stronger effect = lower value 0.991 | S. cerevisiae deletion strains, locus YEL003W, strain gim4, stronger effect = lower value 0.95 | S. cerevisiae deletion strains, locus YEL037C, strain rad23, stronger effect = lower value 0.966 | S. cerevisiae deletion strains, locus YEL061C, strain CIN8 (second series), stronger effect = lower value 0.971 | S. cerevisiae deletion strains, locus YER015W, strain faa2, stronger effect = lower value 0.982 | S. cerevisiae deletion strains, locus YER016W, strain bim1, stronger effect = lower value 0.981 | S. cerevisiae deletion strains, locus YER110C, stronger effect = lower value 0.995 | S. cerevisiae deletion strains, locus YER111C, strain swi4, stronger effect = lower value 0.947 | S. cerevisiae deletion strains, locus YER155C, strain BEM2 (second series), stronger effect = lower value 0.877 | S. cerevisiae deletion strains, locus YER167W, strain BCK2, stronger effect = lower value 0.979 | S. cerevisiae deletion strains, locus YFR010W, strain ubp6, stronger effect = lower value 0.974 | S. cerevisiae deletion strains, locus YGL078C, strain dbp3, stronger effect = lower value 0.933 | S. cerevisiae deletion strains, locus YGL167C, strain pmr1, stronger effect = lower value 0.966 | S. cerevisiae deletion strains, locus YGL173C, strain kem1, stronger effect = lower value 0.941 | S. cerevisiae deletion strains, locus YGL227W, strain vid30, stronger effect = lower value 0.969 | S. cerevisiae deletion strains, locus YGL240W, strain doc1, stronger effect = lower value 0.952 | S. cerevisiae deletion strains, locus YGL248W, strain PDE1, stronger effect = lower value 0.89 | S. cerevisiae deletion strains, locus YGR135W, strain pre9, stronger effect = lower value 0.971 | S. cerevisiae deletion strains, locus YGR229C, strain SMI1, stronger effect = lower value 0.838 | S. cerevisiae deletion strains, locus YGR252W, strain gcn5, stronger effect = lower value 0.782 | S. cerevisiae deletion strains, locus YHR027C, strain rpn1, stronger effect = lower value 0.964 | S. cerevisiae deletion strains, locus YHR030C, strain SLT2, stronger effect = lower value 1.01 | S. cerevisiae deletion strains, locus YHR079C, strain IRE1 (second series), stronger effect = lower value 0.993 | S. cerevisiae deletion strains, locus YHR094C, strain hxt1, stronger effect = lower value 0.992 | S. cerevisiae deletion strains, locus YHR200W, strain rpn10, stronger effect = lower value 0.938 | S. cerevisiae deletion strains, locus YIL066C, strain RNR3, stronger effect = lower value 0.921 | S. cerevisiae deletion strains, locus YIL073C, strain SPO22, stronger effect = lower value 1.05 | S. cerevisiae deletion strains, locus YIR030C, strain dcg1, stronger effect = lower value 0.972 | S. cerevisiae deletion strains, locus YJL092W, strain hpr5, stronger effect = lower value 0.973 | S. cerevisiae deletion strains, locus YJL095W, strain BCK1, stronger effect = lower value 0.827 | S. cerevisiae deletion strains, locus YJL115W, strain asf1, stronger effect = lower value 0.953 | S. cerevisiae deletion strains, locus YJL134W, strain LCB3, stronger effect = lower value 1.02 | S. cerevisiae deletion strains, locus YJL154C, strain vps35, stronger effect = lower value 0.965 | S. cerevisiae deletion strains, locus YJL168C, strain set2, stronger effect = lower value 0.992 | S. cerevisiae deletion strains, locus YJL187C, strain SWE1 (second series), stronger effect = lower value 0.967 | S. cerevisiae deletion strains, locus YJL187C, strain SWE1, stronger effect = lower value 0.961 | S. cerevisiae deletion strains, locus YKL068W, stronger effect = lower value 1.01 | S. cerevisiae deletion strains, locus YKL085W, strain MDH1 (second series), stronger effect = lower value 0.943 | S. cerevisiae deletion strains, locus YKL085W, strain MDH1, stronger effect = lower value 0.943 | S. cerevisiae deletion strains, locus YKL160W, strain elf1, stronger effect = lower value 0.923 | S. cerevisiae deletion strains, locus YKR026C, strain gcn3, stronger effect = lower value 0.974 | S. cerevisiae deletion strains, locus YKR091W, strain srl3, stronger effect = lower value 0.975 | S. cerevisiae deletion strains, locus YLL001W, strain dnm1, stronger effect = lower value 0.908 | S. cerevisiae deletion strains, locus YLL026W, stronger effect = lower value 0.968 | S. cerevisiae deletion strains, locus YLL041C, strain sdh2, stronger effect = lower value 0.973 | S. cerevisiae deletion strains, locus YLR039C, strain RIC1, stronger effect = lower value 1.13 | S. cerevisiae deletion strains, locus YLR058C, strain SHM2, stronger effect = lower value 0.947 | S. cerevisiae deletion strains, locus YLR102C, strain apc9, stronger effect = lower value 0.978 | S. cerevisiae deletion strains, locus YLR268W, strain sec22, stronger effect = lower value 0.975 | S. cerevisiae deletion strains, locus YLR342W, strain FKS1 (second series), stronger effect = lower value 0.824 | S. cerevisiae deletion strains, locus YLR342W, strain FKS1, stronger effect = lower value 0.932 | S. cerevisiae deletion strains, locus YLR357W, strain rsc2, stronger effect = lower value 1.02 | S. cerevisiae deletion strains, locus YLR370C, strain arc18, stronger effect = lower value 0.975 | S. cerevisiae deletion strains, locus YLR384C, strain iki3, stronger effect = lower value 0.97 | S. cerevisiae deletion strains, locus YML016C, strain PPZ1, stronger effect = lower value 1.01 | S. cerevisiae deletion strains, locus YML124C, strain tub3, stronger effect = lower value 0.997 | S. cerevisiae deletion strains, locus YMR058W, strain fet3, stronger effect = lower value 0.953 | S. cerevisiae deletion strains, locus YMR078C, strain ctf18, stronger effect = lower value 0.981 | S. cerevisiae deletion strains, locus YMR125W, strain sto1, stronger effect = lower value 0.942 | S. cerevisiae deletion strains, locus YMR129W, stronger effect = lower value 0.978 | S. cerevisiae deletion strains, locus YMR223W, strain ubp8, stronger effect = lower value 0.928 | S. cerevisiae deletion strains, locus YMR231W, strain pep5, stronger effect = lower value 0.966 | S. cerevisiae deletion strains, locus YMR307W, strain GAS1, stronger effect = lower value 0.869 | S. cerevisiae deletion strains, locus YNL067W, strain RPL9B, stronger effect = lower value 0.995 | S. cerevisiae deletion strains, locus YNL209W, strain ssb2, stronger effect = lower value 0.965 | S. cerevisiae deletion strains, locus YNL248C, strain rpa49, stronger effect = lower value 0.99 | S. cerevisiae deletion strains, locus YNL250W, strain rad50, stronger effect = lower value 1.01 | S. cerevisiae deletion strains, locus YNL271C, strain bni1, stronger effect = lower value 0.947 | S. cerevisiae deletion strains, locus YNL322C, strain KRE1 (second series), stronger effect = lower value 0.973 | S. cerevisiae deletion strains, locus YNR049C, strain mso1, stronger effect = lower value 0.969 | S. cerevisiae deletion strains, locus YOL012C, strain htz1 1.44 | S. cerevisiae deletion strains, locus YOR001W, strain rrp6, stronger effect = lower value 0.943 | S. cerevisiae deletion strains, locus YOR069W, strain VPS5, stronger effect = lower value 0.989 | S. cerevisiae deletion strains, locus YOR070C, strain gyp1, stronger effect = lower value 0.935 | S. cerevisiae deletion strains, locus YOR080W, strain dia2, stronger effect = lower value 0.978 | S. cerevisiae deletion strains, locus YOR106W, strain vam3, stronger effect = lower value 0.875 | S. cerevisiae deletion strains, locus YOR136W, strain idh2, stronger effect = lower value 0.973 | S. cerevisiae deletion strains, locus YOR144C, strain elg1, stronger effect = lower value 0.944 | S. cerevisiae deletion strains, locus YOR265W, strain rbl2, stronger effect = lower value 0.937 | S. cerevisiae deletion strains, locus YOR290C, strain snf2, stronger effect = lower value 0.917 | S. cerevisiae deletion strains, locus YOR316C, strain cot1, stronger effect = lower value 0.984 | S. cerevisiae deletion strains, locus YPL106C, strain sse1, stronger effect = lower value 1.06 | S. cerevisiae deletion strains, locus YPL240C, strain hsp82, stronger effect = lower value 0.958 | S. cerevisiae deletion strains, locus YPL241C, strain CIN2, stronger effect = lower value 1 | S. cerevisiae deletion strains, locus YPR119W, strain clb2, stronger effect = lower value 0.982 | S. cerevisiae deletion strains, locus YPR141C, strain kar3, stronger effect = lower value 1.01

Reference: PubChem BioAssay AID1159580 (chemical genetic matrix, 2015)
